The values below come from ChEMBL document CHEMBL4513216, “Probing the Open Global Health Chemical Diversity Library for Multistage-Active Starting Points for Next-Generation Antimalarials” (ACS Infect Dis, 2020).

Hit rate of the full screen: of about 69,000 compounds, about 8,600 (12%) showed an effect of 50% or more. This is one part of a sample in which strong results are shown more often than they occur.

For the experiment, the system named is Plasmodium berghei. As to the kind of experiment: Screen against P. berghei liver stage (PbLuc), transformed with Luciferase, at 10uM. The format is functional, HepG2. The conditions noted are these: tested at 10 uM.
In the case of `CCn1cc(Cn2cc(Cl)c(N)n2)c(C)n1`, the INHIBITION came out at -18.8%.
In the case of `Cc1noc(C)c1C(=O)N1Cc2ncn(C)c2C(COCC2CC2)C1` (stereo not given) it was 58.4%; in that of `Cn1cc(C(=O)N2CCCC(Cc3cncc4ccccc34)C2)cn1` (stereo not given), 3.91%; in that of `CN(C)c1cc(CNC(=O)c2cnccn2)ccn1`, -6.14%.
As for `Cc1ccc(CN(CCCN(C)C)Cc2cnc(N(C)C)nc2)o1`, the figure is 15.395%; as for `Cc1c[nH]c(CN(C)c2nc(C3CCCC3)nc3c2cnn3C)n1`, 60.1%.
In the case of `CCN1CCN(C(=O)NCc2cccnc2-n2cccn2)CC1` it was 33.8%; in that of `COc1cccc(-c2c[nH]c(C3CCCN3)n2)c1` (stereo not given), -8.45%; in that of `O=C(Nc1nccs1)C1CCN(Cc2cccc3c2OCCO3)CC1`, 37.6%.
With `CCOc1ccc(NC(=O)NCC(C)(O)c2cccs2)cc1` (stereo not given), the INHIBITION turned out to be 40.6%.
As for `CC(CO)(NC(=O)NCc1ccc(Br)s1)C1CC1` (stereo not given), the figure is -12.7%.
Consider `COc1cccc(OCCCc2cncc(C(N)=O)c2)c1`, for which the INHIBITION is given as -10.3%.
As for `COc1ccccc1C(=O)N1CCN(C(=O)Cc2ccccn2)CC1`, the figure is -36.1%; as for `COCc1ccccc1CNCc1c(C(C)C)nn(C)c1N(C)C`, 20.85%; as for `CNC(=O)[C@@H]1COC[C@H]2CN(C(=O)c3ccc(OC)cc3)C[C@H]21`, -2.03%.
As for `CCNC(=O)N(C)C1CCN(Cc2ncc(C)c(OC)c2C)CC1`, the figure is 82.6%; as for `O=S(=O)(c1ccccc1N1CC(n2cccn2)C1)C(F)(F)F`, 43.5%; as for `Cc1cc2c(=O)n(CCSc3cnn[nH]3)cnc2s1`, 36.7%.
In the case of `CC(NC(=O)c1cc(-c2cccc(Cl)c2)no1)C(=O)N1CCCC1` (stereo not given), the INHIBITION is on record as 86.9%.
As for `Cc1cc(C)cc(C(=O)N2CCCN(CC(N)=O)CC2)c1`, the figure is 0.348%; as for `COCCNC(=O)c1cc(S(=O)(=O)N2CCCC2)cs1`, 10.3%; as for `O=C(N1CCCC(n2cncn2)C1)C1(c2cccc(F)c2)CC1` (stereo not given), 23.7%.
Take `CN(C)C(=O)CN1C[C@H]2CC[C@@H](C1)N(C(=O)CCCn1cncn1)C2`: the INHIBITION is listed as 8.07%.
Consider `CC(=O)N1CC[C@H]2OCC[C@@H](C(=O)NCc3ccco3)[C@@H]2C1`, for which the INHIBITION is 18.3%.
Turning to `O=C1CC2(CCN(C(=O)C3CCCCC3)C2)Nc2ccccc2N1` (stereo not given), the INHIBITION came out at 28.4%.
For the molecule `Cc1ccsc1CN(C)c1nc2c(cnn2C(C)(C)C)c(=O)[nH]1`, the INHIBITION amounted to 70.7%.
As to `CC(C)c1noc(C2CCN(S(=O)(=O)c3cccs3)CC2)n1`, the INHIBITION is 17.5%.
In the case of `CS(=O)(=O)NCCC1CCCN(Cc2ccccc2F)C1` (stereo not given) it was 43.1%; in that of `COc1ccc(C(=O)NC2CC2)c(OC2CCN(C(C)CO)CC2)c1` (stereo not given), 76.6%.
In the case of `COc1cccc(-n2cc(-c3ccnc(N[C@@H](CO)C(C)C)n3)cn2)c1` it was -95.7%; in that of `CN(C)c1nccc(C2CN(S(C)(=O)=O)C2)n1`, 20.2%.
As for `O=C(c1ccc(Cl)o1)N1CCCC(c2cc(C(F)(F)F)[nH]n2)C1` (stereo not given), the figure is 63.4%.
Turning to `Cc1oc(-c2nc(C#N)c(NC3CC3)o2)cc1S(=O)(=O)N1CCCC1`, the INHIBITION was determined as 25.8%.
As for `Cn1ccc(NC(=O)CN2C[C@@H]3CC[C@H]2CN(Cc2ccccn2)C3)n1`, the figure is 45.8%.
As to `COCCN1CCCC(Cc2cnc(-c3c(C)nn(C)c3C)cn2)C1` (stereo not given), the INHIBITION is -29.9%.
In the case of `CCOc1ccc(Oc2cc(N)ccn2)cc1` it was -55.5%.
As for `O=C(NCc1cnn2ccccc12)NC1CCCC1`, the figure is -16.4%.
`Cc1ccc(CN2CCCC3(CCN(S(C)(=O)=O)C3)C2)o1` (stereo not given): the INHIBITION is 22.7%.
In the case of `OCc1ccc(Cl)c(NCc2cccnc2)c1` it was 3.16%.
As to `Cc1c(C(C)NC(=O)Nc2ccccc2F)cnn1C` (stereo not given), the INHIBITION turned out to be 61.9%.
`COc1cccc2c1OCC(NC(=O)NCCc1ccccn1)C2` (stereo not given): the INHIBITION is recorded as 59.1%.
`Cc1ccc(C2CSCCN2C(=O)c2cccnc2)cc1` (stereo not given): the INHIBITION came out at -39.8%.
In the case of `Cn1nnc2c1C(COCC1CC1)CN(C(=O)[C@H]1CCCO1)C2` (stereo not given in full) it was 68.9%; in that of `CCCc1nnc(NC(=O)N2CCCC2c2ccncc2)s1` (stereo not given), 59.2%.
As for `O=C(NCC1CC1)[C@@H]1CC[C@@H]2[C@@H](CCN2Cc2ccco2)O1`, the figure is -35%.
In the case of `CNC(=O)Cc1csc(NC(=O)C2CSCCC(=O)N2)n1` (stereo not given) it was 50.2%; in that of `O=S(=O)(c1cccnc1)N1CCN(CCn2ccnc2)CC1`, -0.113%; in that of `CC(C)(C)NC(=O)c1cccc(CN2CCS(=O)(=O)CC2)c1`, 47.3%.
Turning to `O=C(NC1CCCN(c2ncccn2)C1)c1ccoc1` (stereo not given), the INHIBITION worked out at -6.32%.
Regarding `Fc1ccc(-c2noc([C@@H]3Cc4nc[nH]c4CN3)n2)cc1`, the INHIBITION is -9.26%.
As for `Cn1nnc2c1CCN(CC1CC1)C2COCc1ccccc1` (stereo not given), the figure is 39.8%.
For the molecule `CC(C)c1cc(C(=O)NCC2CCCN(C(C)C)C2)n(C)n1` (stereo not given), the INHIBITION is given as 34.1%.
In the case of `O=C(Nc1ccccn1)C1CC(=O)N(Cc2ccccn2)C1` (stereo not given) it was -87.6%.
On to `O=C(NCC1(CO)CC1)c1nnn(-c2ccc(F)cc2)c1C1CC1`, for which the INHIBITION is 78.2%.
As for `CN(C)c1nc2n(c(=O)n1)CCN2C(=O)Nc1ccc(Cl)c(Cl)c1`, the figure is 28.4%.
